Measured values published in PubChem BioAssay (Tox21).
Records with an inconclusive call do not appear. Activity calls are given as the source filed them. Unless noted, the call rests on the fitted dose curve; in most records, active means well fitted curve in the direction sought with a large enough effect in the repeat runs; inconclusive means weak or mixed curves; inactive means no such curve, though single readings can be large; an effect the other way counts as inactive or inconclusive.

What was measured:
[1] = qHTS assay for identifying genotoxic compounds that show differential cytotoxicity against isogenic chicken DT40 cell lines with known DNA damage response pathways - Rev3 mutant cell line (AID 743014); further: nearly all actives have a fitted effect of over 55% in size
[2] = qHTS assay for identifying genotoxic compounds that show differential cytotoxicity against isogenic chicken DT40 cell lines with known DNA damage response pathways - Rad54/Ku70 mutant cell line (AID 743015); further: nearly all actives have a fitted effect of over 60% in size
[3] = qHTS assay to identify small molecule antagonists of the androgen receptor (AR) signaling pathway - cell viability counter screen (AID 743033; further: nearly all actives have a fitted effect of over 45% in size)
[4] = qHTS assay to identify small molecule antagonists of the thyroid receptor (TR) signaling pathway - cell viability counter screen (AID 743064); further: nearly all actives have a fitted effect of over 50% in size
In short: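 CellTiter-Fluor readout, 30 min at 37 °C/5% CO2, following 23.5 h incubation of GH3.TRE-Luc cells with test compound and 1 nM T3 (final).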

[5] = qHTS assay to identify small molecule antagonists of the thyroid receptor (TR) signaling pathway (AID 743065); further: series mostly up to about 70 µM; nearly all actives have a fitted effect of over 55% in size
In short: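 Antagonism measured as loss of luciferase signal in GH3 cells stably carrying a TRE-luciferase reporter, co-treated with compound and T3 (1 nM final) for 23.5 h at 37 C. Viability was read in the same well by CellTiter-Fluor.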

[6] = test system: thyroid hormone receptor (rat, GH3 cells); assay: qHTS assay to identify small molecule agonists of the thyroid receptor (TR) signaling pathway (AID 743066; calls by dose curve)
[7] = qHTS assay to identify small molecule antagonists of the estrogen receptor alpha (ER-alpha) signaling pathway - cell viability counter screen (AID 743074; calls by dose curve; further: nearly all actives have a fitted effect of over 45% in size)
[8] = qHTS assay to identify small molecule antagonists of the estrogen receptor alpha (ER-alpha) signaling pathway using the BG1 cell line - cell viability counter screen (AID 743081);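 further: compound given together with 17beta-estradiol as the ER stimulus; series mostly up to about 70 µM; nearly all actives have a fitted effect of over 45% in size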
Aromatase (Homo sapiens) = Aromatase (Homo sapiens) (UniProt P11511); assay: qHTS assay to identify aromatase inhibitors (AID 743083); further: series mostly up to about 70 µM; nearly all actives have a fitted effect of over 55% in size
Chain of Aromatase (Homo sapiens) (P11511 whole entry, looked up): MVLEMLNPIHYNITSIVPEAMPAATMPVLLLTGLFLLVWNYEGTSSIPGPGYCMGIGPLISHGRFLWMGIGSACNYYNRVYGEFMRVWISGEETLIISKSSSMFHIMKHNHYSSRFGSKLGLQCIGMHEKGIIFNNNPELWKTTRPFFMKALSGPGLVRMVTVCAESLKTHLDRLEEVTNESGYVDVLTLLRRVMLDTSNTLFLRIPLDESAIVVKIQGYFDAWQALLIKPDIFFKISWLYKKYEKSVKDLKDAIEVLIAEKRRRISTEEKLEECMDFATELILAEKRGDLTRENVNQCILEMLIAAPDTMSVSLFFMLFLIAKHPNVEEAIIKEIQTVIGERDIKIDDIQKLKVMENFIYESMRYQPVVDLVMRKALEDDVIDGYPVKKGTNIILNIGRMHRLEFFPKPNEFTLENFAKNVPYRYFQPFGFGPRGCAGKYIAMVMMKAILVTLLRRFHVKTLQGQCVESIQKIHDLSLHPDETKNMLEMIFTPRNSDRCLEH

[9] = qHTS assay to identify small molecule antagonists of the androgen receptor (AR) signaling pathway using the MDA cell line - cell viability counter screen (AID 743041; further: nearly all actives have a fitted effect of over 45% in size)
In short: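 Using the breast carcinoma line MDA-kb2 AR-luc, test chemicals were co-incubated with R1881 for 16 h; CellTiter-Fluor reagent, added at 15.5 h, provided a fluorescence measure of live cells.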

[10] = molecular target: Estrogen receptor (Homo sapiens) (UniProt P03372); assay: qHTS assay to identify small molecule antagonists of the estrogen receptor alpha (ER-alpha) signaling pathway (AID 743069; active means well fitted curve in the direction sought with a large enough effect in the signal ratio in the repeat runs, not every such curve was filed as active; the % refers to the signal ratio)
Chain of Estrogen receptor (Homo sapiens) (P03372 whole entry, looked up): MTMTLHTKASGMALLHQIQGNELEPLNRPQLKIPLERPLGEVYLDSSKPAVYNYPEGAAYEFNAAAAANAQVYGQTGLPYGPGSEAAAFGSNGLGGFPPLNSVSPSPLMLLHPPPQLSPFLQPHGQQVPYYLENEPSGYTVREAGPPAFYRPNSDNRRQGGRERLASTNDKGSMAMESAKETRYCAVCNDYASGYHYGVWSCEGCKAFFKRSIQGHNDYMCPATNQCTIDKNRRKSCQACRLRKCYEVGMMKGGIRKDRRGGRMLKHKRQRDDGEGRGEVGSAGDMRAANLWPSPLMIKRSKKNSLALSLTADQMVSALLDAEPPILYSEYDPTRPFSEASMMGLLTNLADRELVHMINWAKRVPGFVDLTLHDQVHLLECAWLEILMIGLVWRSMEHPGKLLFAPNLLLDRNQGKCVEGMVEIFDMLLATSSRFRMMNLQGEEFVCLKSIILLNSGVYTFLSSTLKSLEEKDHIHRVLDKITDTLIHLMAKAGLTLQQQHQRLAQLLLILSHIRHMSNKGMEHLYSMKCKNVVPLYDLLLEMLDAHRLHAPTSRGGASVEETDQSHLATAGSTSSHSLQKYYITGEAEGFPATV
In short: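 Fluorescence intensity from a beta-lactamase FRET substrate served as the read-out. Cells: HEK293 with stably integrated ER-alpha-UAS-bla reporter. Agonist 17beta-estradiol was co-added with compounds; incubation 18 hr at 37C, substrate 2 hr at room temperature.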

[11] = molecular target: Estrogen receptor (Homo sapiens) (UniProt P03372); assay: qHTS assay to identify small molecule agonists of the estrogen receptor alpha (ER-alpha) signaling pathway (AID 743075; calls by dose curve)
[12] = molecular target: Estrogen receptor (Homo sapiens) (UniProt P03372); assay: qHTS assay to identify small molecule agonists of the estrogen receptor alpha (ER-alpha) signaling pathway using the BG1 cell line (AID 743079); further: nearly all actives have a fitted effect of over 20% in size
[13] = qHTS assay to identify small molecule antagonists of the estrogen receptor alpha (ER-alpha) signaling pathway using the BG1 cell line (AID 743080; calls by dose curve;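 further: BG1 cells stimulated with 17beta-estradiol alongside compound; series mostly up to about 70 µM; nearly all actives have a fitted effect of over 25% in size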)
In short: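 Endogenous full-length ER-alpha in BG1-Luc-4E2 cells drives a stably integrated 4×ERE luciferase gene; compounds were tested against 17beta-estradiol over 21.5 h, with luminescence and multiplexed viability fluorescence recorded.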

[14] = qHTS assay for identifying genotoxic compounds that show differential cytotoxicity against isogenic chicken DT40 cell lines with known DNA damage response pathways - wild type cell line (AID 743012); further: nearly all actives have a fitted effect of over 60% in size
In short: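 Viability of DNA repair-proficient chicken DT40 cells was assessed by CellTiter-Glo luminescence following 40 h compound exposure at 37 C/5% CO2.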

Measured: Potency

COc1ccc2cc(CCC(C)=O)ccc2c1
not listed: [9] | [10] | [11] | [12] | [13] | [14]
inactive: all other assays above

CN(C)c1ccncc1
not listed: [1] | [2] | [14]
inactive: all other assays above

CCOCCOCCOC(C)=O
not listed: [4] | [10] | [11] | [12] | [13]
inactive: all other assays above
